# Screening data deposited in PubChem by National Center for Advancing Translational Sciences (NCATS).
# In the library only some 6.5% were active in any assay of this set; here they are far more common.
# Lassa entry inh – Lassa virus entry inhibition; Lassa virus pseudotype entry inhibition, cell reporter; Potency, µM (doses to about 37.9 µM), inactives show at the highest dose activity change, negative = inhibition, hits mostly inhibitors; 300,000 compounds, 1.2% hits; AID 540256; calls by dose curve; tested in HEK293 cells; further: potency means the concentration at half of the fitted maximal effect; nearly all actives have a fitted effect of over 50% in size
# VACV mCherry inh – inhibitors of vaccinia virus infection (mCherry reporter signal) | Vaccinia virus mCherry reporter infection, fluorescence | Potency, µM (series often up to 36.5 µM), for the others: top-dose activity change, negative = inhibition, most hits filed as inhibitors | 310,000 compounds, 0.63% hits | AID 720579; calls by dose curve; tested in A549 cells; further: potency means the concentration at half of the fitted maximal effect; nearly all actives have a fitted effect of over 35% in size
# FMDV inh – blocks foot and mouth disease virus. FMDV antiviral cell-based qHTS. 410,000 compounds, 1.2% hits. Potency, µM (doses to about 57.9 µM), without a hit: at the top dose activity change, negative = inhibition, hits mostly inhibitors. AID 1159524; calls by dose curve; tested in HEK293T cells; further: read-out not given here; potency means the concentration at half of the fitted maximal effect; nearly all actives have a fitted effect of over 45% in size
# MARV entry inh – blocks Marburg virus binding to or entry into cells. 300,000 compounds, 1.8% hits. Marburg virus pseudotyped entry inhibition, cell reporter. Potency, µM (series often up to 37.8 µM), inactives show at the top dose activity change, negative = inhibition, hits mostly inhibitors. AID 540276; calls by dose curve; tested in HEK293 cells; further: potency means the concentration at half of the fitted maximal effect
# Vaccinia Venus – inhibitors of vaccinia virus (Venus reporter). AID 720580. 330,000 compounds, 0.46% hits. Vaccinia virus Venus reporter expression, fluorescence. Potency, µM (top dose mostly 36.5 µM), for inactives: at the highest dose activity change, negative = inhibition, actives largely listed as inhibitors; calls by dose curve; tested in A549 cells; further: potency means the concentration at half of the fitted maximal effect; nearly all actives have a fitted effect of over 30% in size
# HCMV inh – inhibitors of human cytomegalovirus; 410,000 compounds, 4.5% hits; AID 1259415; activity change, negative = inhibition, % at 57.5 µM; HFF cells, HCMV-luciferase reporter, 72 h; stronger effect = lower value; in the data active means activity change below about -60%; inconclusive means no clear call, values can overlap the other calls; inactive means above about -39%
#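 After 16 h attachment at 37C, HFF cells received test compound and HCMV-luciferase (1 PFU/cell); reporter luminescence read 72 h later, data normalized against buffer-only and known inhibitor Salinomycin.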
# Active calls of the source: *; i = inactive; ? = inconclusive; . = no result given; ! = not active in a repeat; [ ] = dose if it differs, or a comment. On the % scale 0 is the no-effect control and ±100 the full control effect.
SMILES,Lassa entry inh,VACV mCherry inh,FMDV inh,MARV entry inh,Vaccinia Venus,HCMV inh
COc1cc(O)c(C(=O)/C=C/c2ccc(OC)c(O)c2)c(OC)c1,.,?,20.8%,.,?,.
COc1ccc(Br)cc1CSC(=N)N,-0.3%[46.1 µM],-6.1%,-25.4%,12.6µM*,0.4%,?
CC1(C)C(O)CC(O)[C@]2(C)C1CC(O)[C@]1(C)C2CC[C@@]2(C)C(c3ccoc3)OC(=O)C3O[C@]312 (some centres not stated),.,-21.5%,-18.9%,.,-17.4%,.
COc1ccc(NC(=O)/C(Cl)=C(/Cl)S(=O)Cc2ccccc2Cl)cn1 (configuration not stated),?,2µM*,3.16µM*,?,2.82µM*,.
CCc1ccc(NC(=O)CN2C(=O)CC(c3ccccc3)Sc3ccccc32)cc1 (configuration not stated),.,-7.6%,-13.0%,5.2%[46.1 µM],-9.9%,-7.3
Cc1cc(C)cc(C(=O)NCC(=O)N2CCN(C(c3ccccc3)c3ccccc3)CC2)c1,-20.0%[46.1 µM],-29.4%,2.9%,12.6µM*,-15.0%,32.6
CCOC(=O)c1noc2ncnc(NCc3ccccc3OC)c12,-6.7%[46.1 µM],-4.3%,-29.7%,.,1.2%,-8.4
Nc1ncnc2c1ncn2C1CCCC1,12.4%,-0.1%,-13.9%,?,-14.0%,-1.4
CCC(=O)N1CCc2cc(S(=O)(=O)NC(CC(C)C)C(=O)Nc3cccc(C)c3C)ccc21 (configuration not stated),1.3%[46.1 µM],-20.2%,4.8%,-2.8%[46.1 µM],-11.9%,-3.4
Cc1ccc(NC(=O)CSc2nncn2C)c(C)c1,5.8%[46.1 µM],12.7%,-15.5%,-10.9%[46.1 µM],5.9%,-104.9*
CCc1ccc(C(=O)c2cn(Cc3ccccc3)c3cc(OC)c(OC)cc3c2=O)cc1,-7.0%[46.1 µM],i,-27.3%,?,-13.9%,-64.9*
CN(c1ccc(C(=O)N2CCCCCC2)cc1)S(=O)(=O)c1ccc(Cl)cc1,?,-6.4%,?,-28.2%,-21.2%,-73.8*
COc1ccc(Cn2ccnc2SCC(=O)NC2CCCCC2)cc1,?,-5.5%,-9.1%,-15.0%,-17.4%,-36.2
Cc1cccc(OCC(O)Cn2c(=N)n(CCN3CCCCC3)c3ccccc32)c1 (configuration not stated),?,?,?,0.517µM*,?,-62.1*!
O=C(Nc1ccc(Cl)c(Cl)c1)Nc1nccs1,.,.,-18.1%,.,.,-66.3*
N#Cc1ccc(OCC(=O)NCCc2ccc(S(N)(=O)=O)cc2)cc1,-11.9%,.,10.7%,-2.1%,-8.1%,-80.3*
COc1cc(C(=O)OCC(C)=O)cc(NC(=O)c2ccco2)c1OC,.,.,-29.7%,.,.,-68.6*
CC(C)c1ccc(NC(=O)c2ccc(F)c(S(=O)(=O)N3CCc4ccccc43)c2)cc1,?,-3.4%,?,.,-26.0%,-9.5
CCN(Cc1ccncc1)Cc1ccc2c(c1)CN(C(=O)c1cccc(-n3nc(C)cc3C)c1)CCO2,.,-10.9%,-1.3%,.,-2.4%,.
CC(=O)c1c(C)[nH]c(C(=O)OCC(=O)Nc2ccccc2Cl)c1C,-26.3%,?,17.8µM*,?,-27.1%,-10.5
Brc1cccc[n+]1Cc1ccc(C[n+]2ccccc2Br)cc1,.,i,.,.,-10.3%,.
CN1CCc2cccc3c2[C@H]1Cc1ccc(O)c(O)c1-3,?,i,?,-26.8%,-22.0%,-66.3*
Cc1ccccc1OCC(=O)N(Cc1ccc(N(C)C)cc1)CC1CCCO1 (configuration not stated),?,-14.7%,3.7%,-11.0%[46.1 µM],-14.4%,-62.7*
CCc1cc2c(=O)c(-c3ccc4c(c3)OCCO4)c(C)oc2cc1OS(C)(=O)=O,?,?,?,?,?,-63.2*
O=C(CCCc1ccccc1)Nc1ccc2c(c1)OCCO2,8.91µM*,-7.9%,-10.7%,?,-2.3%,146.8
SMILES,Lassa entry inh,VACV mCherry inh,FMDV inh,MARV entry inh,Vaccinia Venus,HCMV inh
Cn1c2c(c(=O)n(C)c1=O)C(C(F)(F)F)(C(F)(F)F)N=C(c1ccccc1Cl)N2,4.8%,.,?,?,.,-10.3
CCN(CC)CCCNC(=S)N1CCN(c2nc(-c3ccccc3)cs2)CC1,-15.4%[46.1 µM],-22.9%,-25.5%,?,?,-31.5
Cn1c(N)c(C(=O)COC(=O)/C=C/c2ccc(Cl)cc2Cl)c(=O)n(C)c1=O,4.6%,i,39.8µM*,-4.5%,-13.0%,-4.4
COC(=O)c1ccc(OC)c(CSc2nnc(COc3cccc(C)c3)o2)c1,-0.3%,.,-22.8%,16.4µM*,.,48.5
CC(C)Oc1ccc(C(=O)NCC2Cc3cc(Cl)cc(-c4ncccn4)c3O2)cc1 (configuration not stated),.,-13.6%,-1.5%,.,-10.1%,.
COc1ccc(NC(=O)CCCn2nc(C)c3sc4ccccc4c3c2=O)cc1,25.2%[46.1 µM],-10.5%,-19.2%,5.1%[46.1 µM],-4.6%,-6.4
Cc1ccc(CNC(=S)Nc2ccc(C)c([N+](=O)[O-])c2)cc1,19.5%,i,-23.8%,27.6%,-9.4%,3.9
NS(=O)(=O)c1ccc(NC(=O)CCC(=O)c2ccc(Cl)s2)cc1,15.6%[46.1 µM],-12.0%,10.3%,14.9%[46.1 µM],-0.5%,-95.0*
CC(C)CCC(O)(c1ccccc1)C(CN1CCOCC1)c1ccccc1 (configuration not stated),-23.2%,-8.9%,?,?,-16.2%,-66.7*
CC(C)c1cccc(C(C)C)c1NS(=O)(=O)c1cccs1,27.9%[46.1 µM],-7.0%,0.0%,?,-7.2%,?
NC(=O)CC(NC(=O)c1ccccc1)c1ccc(NC2CCCCCCC2)c([N+](=O)[O-])c1 (configuration not stated),.,-21.2%,?,.,-23.3%,-98.9*
Cc1ncc2c(c1CNC(=O)c1ccccc1F)CCN(C(=O)c1ccccc1-n1cccn1)C2,.,-13.4%,-14.2%,.,-2.7%,.
O=S(=O)(c1ccc(NC(=S)Nc2ccccc2)cc1)N1CCOCC1,18.1%,-12.8%,29.4%,4.3%,-12.9%,-26.9
COc1ccc2ccccc2c1CN1CCc2nnc(CNC(=O)c3cccc(F)c3)n2CC1,.,i,-5.5%,.,0.0%,.
COc1ccccc1CNc1nc(NCc2ccc(C(C)C)cc2)c2sccc2n1,.,-8.0%,?,.,-24.4%,?
C=CC(=O)NC(NC(=O)C=C)c1ccccc1F,-16.9%,7.94µM*,-6.8%,-3.5%[46.1 µM],?,-26.9
Cc1noc(C)c1CN1CCN2C(C(=O)Nc3ccccc3)=COC2=NC1=O,.,.,.,.,.,5.0
CC(C)=CCN1C(=O)[C@@]2(CC(C)=C[C@@H](COCc3ccccc3)O2)c2ccccc21,?,.,.,2.9%[14.2 µM],.,.
CC(=O)Nc1ccc(CN(C)CC2CCCN(CCc3cccc(C(F)(F)F)c3)C2)cc1 (configuration not stated),?,-27.1%,-29.1%,10µM*,-23.8%,-30.1
Cc1ccc(CN(Cc2ccco2)C(=O)c2ccc(OCC(C)C)cc2)cc1,-15.7%[46.1 µM],i,-18.6%,15.4%[46.1 µM],0.1%,4.3
COC(=O)C1=C(C)N(CCC(C)O[Si](C)(C)C(C)(C)C)C(=O)N(C(C)=O)C1c1ccccc1 (configuration not stated),.,.,.,7.2%[14.2 µM],.,.
COc1cc(SC)ccc1C(=O)Nc1ccccn1,?,-13.4%,-55.6%,?,-21.9%,44.9
Cc1cc(CNC(=O)COC(=O)Cn2[nH]c(=O)c3ccccc3c2=O)cc(C)c1O,-4.3%,i,-9.3%,-1.5%,-20.3%,-98.5*
COc1ccc(OC)c(-c2csc(N(CC3CCCO3)C(=O)C3CCCCC3)n2)c1 (configuration not stated),-0.6%,.,3.0%,-17.8%,.,-71.5*
C[C@H]1CC2[C@@H]3CCC4=CC(=O)C=C[C@]4(C)[C@@]3(F)[C@@H](O)C[C@]2(C)[C@@]1(O)C(=O)CO (some centres not stated),.,.,.,-3.2%,.,.
CNC(=O)c1ncccc1Nc1nc(Nc2cc3c(cc2OC)CCCN3C(=O)CN(C)C)nc2[nH]ccc12,3.97µM*,.,.,.,.,.
